# In the supplement of paper PMC6897291:
# Experiments:
# U-2932 [1] = assay: growth inhibition by drug alone (1 - RLU/untreated control) (fraction); higher = stronger inhibition; conditions: 177Lu-lilotomab satetraxetan 0 ug/ml
# In short: (§1)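 Growth inhibition was calculated from RealTime-Glo RLU against untreated no-drug wells. Values equal 1 − RLU/mean of 48 untreated no-drug wells per plate, read daily from day 3 after 1 h at 37°C. RIVA and U-2932 cells, with or without 18 h pretreatment by a radiolabelled anti-CD37 antibody conjugate (~600 MBq/mg; 0.5 µg/ml RIVA, 1 µg/ml U-2932), were washed and plated at 3,000 cells/well on compound-printed plates at 10/100 nM (RIVA) or 10/1,000 nM (U-2932).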
# RIVA [2] = assay: as above; conditions: 177Lu-lilotomab satetraxetan 0 ug/ml
# In short: as §1
# U-2932 [3] = assay: growth inhibition by drug plus 177Lu-lilotomab satetraxetan (1 - RLU/untreated control) (fraction); higher = stronger inhibition; conditions: 177Lu-lilotomab satetraxetan 1 ug/ml
# In short: as §1
# RIVA [4] = assay: as above; conditions: 177Lu-lilotomab satetraxetan 0.5 ug/ml
# In short: as §1
Compound,"growth inhibition by drug alone (U-2932 [1]; 10 nM, time (day): 3)","growth inhibition by drug alone (U-2932 [1]; 10 nM, time (day): 4)","growth inhibition by drug alone (U-2932 [1]; 10 nM, time (day): 5)","growth inhibition by drug alone (U-2932 [1]; 10 nM, time (day): 6)","growth inhibition by drug alone (U-2932 [1]; 1000 nM, time (day): 3)","growth inhibition by drug alone (U-2932 [1]; 1000 nM, time (day): 4)","growth inhibition by drug alone (U-2932 [1]; 1000 nM, time (day): 5)","growth inhibition by drug alone (U-2932 [1]; 1000 nM, time (day): 6)","growth inhibition by drug alone (RIVA [2]; 10 nM, time (day): 3)","growth inhibition by drug alone (RIVA [2]; 10 nM, time (day): 4)","growth inhibition by drug alone (RIVA [2]; 10 nM, time (day): 5)","growth inhibition by drug alone (RIVA [2]; 10 nM, time (day): 6)","growth inhibition by drug alone (RIVA [2]; 100 nM, time (day): 3)","growth inhibition by drug alone (RIVA [2]; 100 nM, time (day): 4)","growth inhibition by drug alone (RIVA [2]; 100 nM, time (day): 5)","growth inhibition by drug alone (RIVA [2]; 100 nM, time (day): 6)","growth inhibition by drug plus 177Lu-lilotomab satetraxetan (U-2932 [3]; 10 nM, time (day): 3)","growth inhibition by drug plus 177Lu-lilotomab satetraxetan (U-2932 [3]; 10 nM, time (day): 4)","growth inhibition by drug plus 177Lu-lilotomab satetraxetan (U-2932 [3]; 10 nM, time (day): 5)","growth inhibition by drug plus 177Lu-lilotomab satetraxetan (U-2932 [3]; 10 nM, time (day): 6)","growth inhibition by drug plus 177Lu-lilotomab satetraxetan (U-2932 [3]; 1000 nM, time (day): 3)","growth inhibition by drug plus 177Lu-lilotomab satetraxetan (U-2932 [3]; 1000 nM, time (day): 4)","growth inhibition by drug plus 177Lu-lilotomab satetraxetan (U-2932 [3]; 1000 nM, time (day): 5)","growth inhibition by drug plus 177Lu-lilotomab satetraxetan (U-2932 [3]; 1000 nM, time (day): 6)","growth inhibition by drug plus 177Lu-lilotomab satetraxetan (RIVA [4]; 10 nM, time (day): 3)","growth inhibition by drug plus 177Lu-lilotomab satetraxetan (RIVA [4]; 10 nM, time (day): 4)","growth inhibition by drug plus 177Lu-lilotomab satetraxetan (RIVA [4]; 10 nM, time (day): 5)","growth inhibition by drug plus 177Lu-lilotomab satetraxetan (RIVA [4]; 10 nM, time (day): 6)","growth inhibition by drug plus 177Lu-lilotomab satetraxetan (RIVA [4]; 100 nM, time (day): 3)","growth inhibition by drug plus 177Lu-lilotomab satetraxetan (RIVA [4]; 100 nM, time (day): 4)","growth inhibition by drug plus 177Lu-lilotomab satetraxetan (RIVA [4]; 100 nM, time (day): 5)","growth inhibition by drug plus 177Lu-lilotomab satetraxetan (RIVA [4]; 100 nM, time (day): 6)"
O=C(/C=C/c1cccnc1)NCCCCC1CCN(C(=O)c2ccccc2)CC1,0.935,0.894,0.825,0.783,0.982,0.985,0.984,0.985,0.983,0.983,0.982,0.979,0.981,0.982,0.982,0.98,0.909,0.859,0.812,0.758,0.984,0.985,0.986,0.988,0.991,0.991,0.99,0.99,0.99,0.99,0.991,0.991
Cn1cc(C2=C(c3ccc(Cl)cc3Cl)C(=O)NC2=O)c2ccccc21,-0.00858,0.00823,0.113,-0.0764,-0.0209,-0.0468,-0.0762,-0.00785,-0.0583,-0.11,-0.108,-0.172,-0.488,-0.393,-0.389,-0.481,-0.0696,0.00483,0.017,-0.0529,0.0138,0.0592,0.059,0.146,0.449,0.533,0.546,0.555,0.465,0.512,0.502,0.492
C[C@H](NC(=O)Cc1cc(F)cc(F)c1)C(=O)N[C@@H]1C(=O)N(C)c2ccccc2-c2ccccc21,-0.0485,-0.0319,-0.0413,0.0451,-0.0641,-0.0187,-0.0724,-0.157,-0.258,-0.261,-0.314,-0.599,-0.307,-0.355,-0.331,-0.429,-0.062,-0.041,-0.0625,-0.0177,-0.026,0.0466,0.00781,-0.0375,0.291,0.422,0.458,0.48,0.298,0.4,0.412,0.389
Cc1ccc(S(=O)(=O)C=CC#N)cc1,0.107,0.0923,-0.0275,-0.041,-0.00518,0.09,0.058,-0.0332,0.0697,-0.00988,-0.0606,-0.287,0.12,0.0423,0.00106,-0.129,0.00206,0.0303,0.0547,0.0948,0.00618,0.193,0.194,0.225,0.414,0.5,0.522,0.534,0.401,0.472,0.47,0.452
Nc1[nH]nc2nnc(-c3c(-c4ccccc4)nn4ccccc34)cc12,0.0936,0.109,0.0192,-0.0741,0.0442,0.0356,-0.0414,-0.0395,0.0237,0.104,0.0531,-0.13,-0.0641,0.0167,0.00135,-0.0876,0.135,0.17,0.238,0.275,0.0922,0.143,0.19,0.259,0.592,0.635,0.657,0.652,0.357,0.48,0.493,0.495
COc1ccc2c3n(c(=NC(=O)c4cccnc4)nc2c1OC)CCN3,0.1,0.0853,-0.0391,-0.132,0.165,0.128,0.0515,0.0321,0.159,0.0605,-0.0752,-0.345,0.0975,0.0435,0.0156,-0.048,0.021,0.066,0.0894,0.178,0.192,0.175,0.166,0.278,0.429,0.534,0.559,0.569,0.482,0.53,0.551,0.551
CC1(C)CCC(c2ccc(Cl)cc2)=C(CN2CCN(c3ccc(C(=O)NS(=O)(=O)c4ccc(N[C@H](CCN5CCOCC5)CSc5ccccc5)c(S(=O)(=O)C(F)(F)F)c4)cc3)CC2)C1 [ABT-263 (Navitoclax)],-0.00418,-0.0018,-0.0135,0.024,0.0839,0.635,0.85,0.894,0.116,0.0668,0.0479,-0.0157,0.977,0.976,0.975,0.974,-0.0296,-0.00166,0.0241,0.15,0.115,0.591,0.816,0.904,0.568,0.593,0.605,0.604,0.984,0.983,0.983,0.983
